Assay results: the supplement of paper PMC8728848
The full list was thinned out, with the strongest signals kept by preference.

Assays:
Experiment in all cases: glycan array binding signal (z-score within array); higher = stronger binding
Conditions in all cases: glycan notation: IUPAC condensed, linker removed
[1] = target: Gal(b1-4)GlcNAc(b1-3)Gal(b1-4)GlcNAc(b1-3)[Gal(b1-4)GlcNAc(b1-3)Gal(b1-4)GlcNAc(b1-6)]GalNAc
Method in brief: (§1)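 Glycan array binding is given as a within-array Z-score, which can be read as non-binding when negative. The arrays, 3228 of them, came from the Consortium for Functional Glycomics database and were retained only where the protein sequence was available. Z-scores were averaged across arrays of the same protein sequence at different concentrations or buffers and across linkers.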

[2] = target: Gal(b1-4)GlcNAc(b1-3)GalNAc
Method in brief: as §1

Gal3S(b1-4)Glc6S = target: Gal3S(b1-4)Glc6S
Method in brief: as §1

[3] = target: Gal3S(b1-4)[Fuc(a1-3)]Glc
Method in brief: as §1

Gal4S(b1-4)GlcNAc = target: Gal4S(b1-4)GlcNAc
Method in brief: as §1

Gal6S(b1-4)GlcNAc = target: Gal6S(b1-4)GlcNAc
Method in brief: as §1

[4] = target: GalNAc(b1-3)Gal(a1-6)Gal(b1-4)Glc
Method in brief: as §1

GalNAc(b1-4)GlcNAc6S = target: GalNAc(b1-4)GlcNAc6S
Method in brief: as §1

GalNAc6S(b1-4)GlcNAc = target: GalNAc6S(b1-4)GlcNAc
Method in brief: as §1

Glc(a1-4)Glc = target: Glc(a1-4)Glc
Method in brief: as §1

Glc(b1-4)Glc = target: Glc(b1-4)Glc
Method in brief: as §1

[5] = target: GlcNAc(b1-3)Gal(b1-4)GlcNAc(b1-3)Gal(b1-4)GlcNAc(b1-3)Gal(b1-4)GlcNAc(b1-2)Man(a1-3)[GlcNAc(b1-3)Gal(b1-4)GlcNAc(b1-3)Gal(b1-4)GlcNAc(b1-3)Gal(b1-4)GlcNAc(b1-2)Man(a1-6)]Man(b1-4)GlcNAc(b1-4)[Fuc(a1-6)]GlcNAc
Method in brief: as §1

GlcNAc(b1-4)GlcNAc = target: GlcNAc(b1-4)GlcNAc
Method in brief: as §1

Kdn(a2-3)Gal(b1-3)GlcNAc = target: Kdn(a2-3)Gal(b1-3)GlcNAc
Method in brief: as §1

[6] = target: Man(a1-2)Man(a1-3)[Man(a1-2)Man(a1-6)]Man(a1-6)[Man(a1-2)Man(a1-2)Man(a1-3)]Man(b1-4)GlcNAc(b1-4)GlcNAc
Method in brief: as §1

[7] = target: Man(a1-3)[Man(a1-6)]Man(b1-4)GlcNAc(b1-4)[Fuc(a1-6)]GlcNAc
Method in brief: as §1

[8] = target: Neu5Ac(a2-3)Gal(b1-3)]Neu5Ac(a2-3)Gal(b1-4)]GlcNAc
Method in brief: as §1

[9] = target: Neu5Ac(a2-3)Gal(b1-4)GlcNAc(b1-3)Gal(b1-4)GlcNAc(b1-3)Gal(b1-4)GlcNAc(b1-2)Man(a1-3)[Neu5Ac(a2-3)Gal(b1-4)GlcNAc(b1-3)Gal(b1-4)GlcNAc(b1-3)Gal(b1-4)GlcNAc(b1-2)Man(a1-6)]GalNAc
Method in brief: as §1

[10] = target: Neu5Ac(a2-3)Gal(b1-4)GlcNAc(b1-3)GalNAc
Method in brief: as §1

[11] = target: Neu5Ac(a2-3)Gal(b1-4)[Fuc(a1-3)]GlcNAc(b1-3)GalNAc
Method in brief: as §1

[12] = target: Neu5Ac(a2-6)Gal(b1-3)GlcNAc(b1-3)[Gal(b1-4)GlcNAc(b1-6)]Gal(b1-4)Glc
Method in brief: as §1

[13] = target: Neu5Ac(a2-6)Gal(b1-4)GlcNAc(b1-2)Man(a1-3)[GlcNAc(b1-2)Man(b1-4)GlcNAc(b1-2)Man(a1-6)]Man(b1-4)GlcNAc(b1-4)GlcNAc
Method in brief: as §1

[14] = target: Neu5Ac(a2-6)Gal(b1-4)GlcNAc(b1-2)Man(a1-3)[GlcNAc(b1-4)][Neu5Ac(a2-6)Gal(b1-4)GlcNAc(b1-2)Man(a1-6)]Man(b1-4)GlcNAc(b1-4)GlcNAc
Method in brief: as §1

[15] = target: Neu5Ac(a2-6)Gal(b1-4)GlcNAc(b1-6)[Gal(b1-3)]GalNAc
Method in brief: as §1

[16] = target: Neu5Ac(a2-6)GalNAc(b1-4)GlcNAc6S
Method in brief: as §1

[17] = target: Neu5Ac(a2-8)Neu5Ac(a2-3)Gal(b1-4)GlcNAc
Method in brief: as §1

[18] = target: Neu5Ac(a2-8)Neu5Gc(a2-3)Gal(b1-4)GlcNAc
Method in brief: as §1

B1: LlpA1 (Pseudomonas fluorescens), Q4KHC3 (protein)
chain: MGSSHHHHHHSSGLVPRGSHMAWIRYDFTDNGSSVLPARYYMAPNQYLQSPNKRFKLLFQADGNLALYDGAQLAWVADQNTPFTNVSKGNKKDPMMVFMNYGFVLDDPLRGRIWSTTPSDPTMGSREDASLRAFTQVQDDGNIVTVDTIPHWYAPNGRVFTPAVGAAMIIGGTTELVPGQFYSAGEHSLVFQGDGNLVVYGPNSSVIWATYTQNKGGVRCVMQEDGNLVIYAANNGVVWQSGTGGHPGATIRLQANGSFTIVTERPVWARFGYTPTIKPPRVFYPDHKWKTGSYTWNNVF
glycan array binding signal (z-score) [1]: 2.36 | glycan array binding signal (z-score) [2]: -0.927 | glycan array binding signal (z-score) (Gal3S(b1-4)Glc6S): -0.494 | glycan array binding signal (z-score) [3]: -0.518 | glycan array binding signal (z-score) (Gal4S(b1-4)GlcNAc): 0.315 | glycan array binding signal (z-score) (Gal6S(b1-4)GlcNAc): 0.079 | glycan array binding signal (z-score) [4]: 0.158 | glycan array binding signal (z-score) (GalNAc(b1-4)GlcNAc6S): 1.64 | glycan array binding signal (z-score) (GalNAc6S(b1-4)GlcNAc): 1.35 | glycan array binding signal (z-score) (Glc(a1-4)Glc): 0.211 | glycan array binding signal (z-score) (Glc(b1-4)Glc): -1.02 | glycan array binding signal (z-score) [5]: 1.27 | glycan array binding signal (z-score) (GlcNAc(b1-4)GlcNAc): 0.141 | glycan array binding signal (z-score) (Kdn(a2-3)Gal(b1-3)GlcNAc): -0.948 | glycan array binding signal (z-score) [6]: 0.448 | glycan array binding signal (z-score) [7]: -0.367 | glycan array binding signal (z-score) [8]: 0.082 | glycan array binding signal (z-score) [9]: 2.75 | glycan array binding signal (z-score) [10]: -0.31 | glycan array binding signal (z-score) [11]: 0.206 | glycan array binding signal (z-score) [12]: -0.201 | glycan array binding signal (z-score) [13]: 2.45 | glycan array binding signal (z-score) [14]: -0.209 | glycan array binding signal (z-score) [15]: 0.228 | glycan array binding signal (z-score) [16]: -0.028 | glycan array binding signal (z-score) [17]: -0.552 | glycan array binding signal (z-score) [18]: 8.89
